The values below come from PubChem BioAssay.

Calls of active or inactive are those of the source.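 Rule for the calls, unless noted: active = compounds giving at least 50% inhibition in the cell-based MKP-3 phosphatase rescue imaging test; inactive = the rest.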

Test [1] is described as follows: inhibitors of TNFa-induced NFkB p65 translocation, primary screen, imaging, HUVEC, MLSMR starter and 10KST1 sets (AID 438;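 active = inhibition above 20% together with a positive visual image hit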;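 note: compound added about 3h40 before a 20 min TNFalpha stimulation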;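 for inhibition: signal is the nuclear over cytoplasmic p65 intensity ratio per well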). As to conditions: HUVEC TNFa-induced p65 nuclear translocation; cell count: measured here: nuclei count (cytotoxicity indicator), at 2.08 µM; inhibition: at 2 µM, stronger effect = higher value, 0% TNFa-plus-vehicle, 100% no-TNFa wells.
Test [2] can be described thus: reduction of polyQ htt aggregates in cells – imaging, exon1htt(103Q)mCFP cells, high-content imaging, primary screen (AID 483;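 active = visual image review flags a hit and inhibition of aggregation exceeds 20%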;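 note: compound exposure lasted 3 days before fixation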;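 for nuclei count: percent of the per-plate median nuclei count of sample wells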). Particulars: exon1htt(103Q)mCFP cell line, aggregate imaging, at 2 µM; inhibition of aggregation: stronger effect = higher value; nuclei count: measured here: cell count, toxicity.
Test [3] in a line: endothelial E-selectin expression blockers – imaging, HUVEC, immunofluorescence, MLSMR starter and 10KST1 sets, primary screen (AID 487;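 active = visually confirmed hit in the image check and inhibition above 20%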;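 for inhibition: signal is fraction of cell area covered by stained E-selectin grains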;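 for nuclei count: 100% = median nuclei count of all wells on the same plate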). As to conditions: HUVEC TNFalpha-induced E-selectin immunofluorescence imaging, at 2 µM; inhibition: stronger effect = higher value; nuclei count: measured here: cell number, toxicity.
Test [4] in a line: Primary imaging screen for DUSP6 inhibitors that restore phospho-Erk in transfected HeLa cells, chemical complementation (AID 609).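 For inhibition: phospho-Erk level distribution per well compared with pooled transfected vehicle control wells.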 Particulars: HeLa MKP-3 transfected, phospho-Erk imaging KS statistic, at 10 µM, cells stimulated with TPA for 15 min.
Test [5] concerns the target Dual specificity protein phosphatase 6 (Homo sapiens) (UniProt Q16828). Described as above. As to conditions: HeLa MKP-3 transfected, phospho-Erk imaging KS statistic; at 10 µM; stronger effect = higher value; cells stimulated with TPA for 15 min.
For test [6], the target named is Voltage-gated potassium channel subunit beta-2 (Rattus norvegicus) (UniProt P62483). Nature of the test: inhibitors of rat Kvbeta2 reductase activity – biochemical, NADPH fluorescence, primary screen (AID 622;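 active = fluorescence slope higher than the sample average by over 3 SD, cut at about -0.22 in these data, passing the limit was not always enough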;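 note: slope of raw intensity against log time taken from 70 to 1610 s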). As to conditions: recombinant KvBeta, 4-cyanobenzaldehyde reduction, at 10 µM, stronger effect = higher value.
Chain of Voltage-gated potassium channel subunit beta-2 (Rattus norvegicus) (P62483 whole entry, looked up): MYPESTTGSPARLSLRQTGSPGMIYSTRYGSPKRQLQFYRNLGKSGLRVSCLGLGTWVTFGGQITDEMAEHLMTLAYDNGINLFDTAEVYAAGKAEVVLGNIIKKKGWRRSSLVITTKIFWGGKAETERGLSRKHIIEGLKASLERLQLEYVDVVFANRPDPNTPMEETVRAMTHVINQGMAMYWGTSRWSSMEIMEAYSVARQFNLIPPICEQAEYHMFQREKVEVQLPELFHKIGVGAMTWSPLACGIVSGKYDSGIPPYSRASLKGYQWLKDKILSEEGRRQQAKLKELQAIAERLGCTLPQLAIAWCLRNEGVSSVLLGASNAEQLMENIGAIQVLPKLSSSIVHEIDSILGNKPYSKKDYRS
For test [7] the target is unchanged. Nature of the test: enhancers of rat Kvbeta2 NADPH turnover – biochemical, NADPH fluorescence, primary screen (AID 623;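 active = NADPH fluorescence slope more negative than the mean of all samples by about 3 SD, 99.7% confidence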;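 note: fluorescence intensity change per second fitted from 20 to 320 s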). As to conditions: Recombinant KvBeta, NADPH fluorescence decrease slope, 10 min; at 10 µM; stronger effect = lower value.
The target in test [8] is Alpha-2C adrenergic receptor (Homo sapiens) (UniProt P18825). Nature of the test: compounds altering alpha2C-coupled GIRK flux – cell-based, HEK293 alpha2C/GIRK1/2, thallium flux, primary screen (AID 624;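 active = fluorescence slope after compound addition differing from the mean of all screened samples at 99.7% confidence, in either direction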;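 note: slope of fluorescence ratio to pre-addition baseline per second over 15 to 24 s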). Particulars: thallium flux BTC fluorescence, at 10 µM, actives lie on both sides.
Chain of Alpha-2C adrenergic receptor (Homo sapiens) (P18825 whole entry, looked up): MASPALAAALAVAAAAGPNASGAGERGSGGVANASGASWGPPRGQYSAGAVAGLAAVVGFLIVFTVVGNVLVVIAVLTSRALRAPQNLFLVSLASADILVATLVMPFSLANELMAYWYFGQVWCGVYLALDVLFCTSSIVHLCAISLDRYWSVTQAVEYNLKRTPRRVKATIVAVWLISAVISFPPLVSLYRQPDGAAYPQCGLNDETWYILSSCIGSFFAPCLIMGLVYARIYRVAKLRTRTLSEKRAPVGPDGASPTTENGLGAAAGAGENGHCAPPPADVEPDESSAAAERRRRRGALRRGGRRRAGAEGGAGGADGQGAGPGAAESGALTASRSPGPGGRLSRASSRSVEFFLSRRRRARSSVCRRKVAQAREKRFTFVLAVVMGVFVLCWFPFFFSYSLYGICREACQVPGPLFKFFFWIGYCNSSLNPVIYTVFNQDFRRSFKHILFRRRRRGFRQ
A short description of test [9]: loss of swimming-algae plug formation – whole organism, Chlamydomonas reinhardtii, WT vs cilia-less mutant, absorbance, 96-well, primary screen (AID 463189;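 active = inhibition at or above 50% relative to wild type and mutant plate controls; inactive = inhibition below 50%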;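 note: 0% = wild type cc124 cells in DMSO and 100% = ciliumless bld1 mutant cells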). Particulars: Chlamydomonas reinhardtii gravitaxis, OD600 absorbance, 2 days; at 10 µM; stronger effect = higher value.
A short description of test [10]: blockers of RIG-like receptor reporter activation – cell-based, Sendai virus stimulus, luciferase, 10K MLSCN set, TLR/RLR signaling modifier project, primary screen (AID 602276;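 active = inhibition at or above 50% at 10 µM; inactive = inhibition below 50%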;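 note: firefly luciferase from ISG56 promoter only with Renilla not read in this screen; 0% = Sendai virus plus DMSO and 100% = medium plus DMSO without virus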). As to conditions: HEK293 RL24 IRF3 luciferase reporter, at 10 µM, stronger effect = higher value.
The nature of test [11]: TLR3 IRF3 reporter activation blockers – cell-based, poly I:C stimulus, luciferase, 10K MLSCN set, primary screen (AID 602277;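 active = inhibition of the reporter signal at or above 50%; inactive = inhibition below 50%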). Particulars: HEK293-TLR3 RL24 IRF3 luciferase reporter, at 10 µM, stronger effect = higher value.
The target of test [12] is Muscarinic acetylcholine receptor M4 (Homo sapiens) (UniProt P08173). Nature of the test: M4-linked GIRK flux change, two-sided – cell-based, HEK293 M4/GIRK, thallium flux, BTC-AM, M4 allosteric agonist project, primary screen (AID 625;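 active = fluorescence slope after compound addition differing from the mean of all tested samples at 99.7% confidence, mostly higher but some lower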;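 note: thallium influx through GIRK channels coupled to M4 in HEK293 cells with BTC-AM dye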). As to conditions: at 10 µM, actives lie on both sides.
Chain of Muscarinic acetylcholine receptor M4 (Homo sapiens) (P08173 whole entry, looked up): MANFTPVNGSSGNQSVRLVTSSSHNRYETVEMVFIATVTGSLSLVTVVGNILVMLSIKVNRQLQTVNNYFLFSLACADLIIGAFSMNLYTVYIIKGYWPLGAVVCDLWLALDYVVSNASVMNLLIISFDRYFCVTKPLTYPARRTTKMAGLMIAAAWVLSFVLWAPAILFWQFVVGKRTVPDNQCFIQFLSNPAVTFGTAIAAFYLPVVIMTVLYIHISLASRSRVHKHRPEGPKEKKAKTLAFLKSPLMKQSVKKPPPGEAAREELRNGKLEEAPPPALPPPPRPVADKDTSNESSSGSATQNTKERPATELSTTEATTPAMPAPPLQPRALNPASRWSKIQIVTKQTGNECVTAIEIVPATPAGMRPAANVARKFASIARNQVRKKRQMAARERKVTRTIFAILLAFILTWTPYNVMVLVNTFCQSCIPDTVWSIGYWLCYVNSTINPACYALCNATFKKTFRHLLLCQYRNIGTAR
Test [13] can be described thus: inhibitors of larval lipid processing in zebrafish, primary screen, whole organism, PED6 fluorescence, gall bladder and intestine (AID 686;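 active = a full or partial loss of lipid-probe fluorescence in the fish gall bladder, intestine or both, judged by eye; inactive = no fluorescence loss, or compound toxic to the fish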;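 note: larvae 5 to 7 days old with five fish per well; signal comes from phospholipase A2 cleavage of quenched PED6 carried via bile; overnight exposure to compound and PED6 before scoring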). As to conditions: Zebrafish larvae PED6 lipid processing, fluorescence scoring; screened at 20 µM (by protocol).
[14] abbreviates: measured here: cell density z-score.
Setting [15] is: measured here: nuclear c-Myc green intensity z-score.
Where [16] appears, read: measured here: nuclear pErk red intensity z-score, stronger effect = higher value.

Chain of Dual specificity protein phosphatase 6 (Homo sapiens) (Q16828 whole entry, looked up): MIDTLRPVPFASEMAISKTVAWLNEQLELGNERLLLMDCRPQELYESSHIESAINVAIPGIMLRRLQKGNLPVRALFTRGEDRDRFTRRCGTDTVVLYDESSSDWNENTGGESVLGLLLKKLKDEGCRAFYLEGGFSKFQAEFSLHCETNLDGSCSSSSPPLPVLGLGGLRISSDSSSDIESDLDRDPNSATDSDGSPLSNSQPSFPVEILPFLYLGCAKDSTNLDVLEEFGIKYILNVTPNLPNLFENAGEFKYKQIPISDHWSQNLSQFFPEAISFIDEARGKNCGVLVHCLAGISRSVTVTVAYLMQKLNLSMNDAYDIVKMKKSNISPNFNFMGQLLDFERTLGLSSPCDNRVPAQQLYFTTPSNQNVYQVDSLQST

In general, inhibition refers to the change of the read-out against control, counted positive when it falls. With `COC(=O)CC1SC(=O)NC1=O` (stereo not given), the cell count in [1] turned out to be 552. The inhibition in [1] was -6.8% (inactive); in test [3] it was -98.9% (inactive); in test [5], 5.26% (inactive); in test [9] it was 6.27% (inactive); in test [10], 1.46% (inactive); in [11], 8.22% (inactive). Further, in test [2], the inhibition of aggregation is 26.4% (inactive). The nuclei count in [2] was determined as 110%; in test [3], 124%. In addition, the z-score in test [4] (setting [14]) was -1.23; in test [4] (setting [15]), -0.523; in [4] (setting [16]) it was 0.399. In test [6], the fluorescence slope is -0.414 (inactive). Also, the NADPH fluorescence slope in [7] was -0.000171 (inactive). Besides, the slope in test [8] was 0.00686 (inactive).
With `C1CNCCNCCNCCN1`, the cell count in test [1] was 566. For the same molecule, the inhibition in [1] was -6.4% (inactive); in test [3] it was -31.7% (inactive); in [5], 10.2% (inactive); in test [9] it was 1.09% (inactive); in test [10], 13.2% (inactive); in test [11] it was 41.9% (inactive). In addition, the inhibition of aggregation in test [2] was 12.4% (inactive). In addition, the values for the nuclei count in test [2] and in test [3] were 109% and 105%, respectively. The z-score was -1.12 in test [4] (setting [14]), -0.574 in test [4] (setting [15]) and 0.0503 in test [4] (setting [16]). In addition, the fluorescence slope in [6] is -0.481 (inactive). In test [7], the NADPH fluorescence slope is -4.4e-05 (inactive). Moreover, in test [8], the slope was 0.00519 (inactive).
For the molecule `COc1ccc(C(=O)Cn2c(N3CCCCC3)nc3c2c(=O)n(C)c(=O)n3C)cc1OC`, the cell count in test [1] worked out at 537. Also, the inhibition was 4.7% (inactive) in test [1]; -58.1% (inactive) in test [3]; 3.5% (inactive) in [5]; 12.6% (inactive) in test [9]; 14.5% (inactive) in [10]; 12.6% (inactive) in test [11]. Further, the inhibition of aggregation in test [2] is 12.9% (inactive). Further, the values for the nuclei count in [2] and in [3] were 90.8% and 115%, respectively. The figures for the z-score in [4] (setting [14]), in [4] (setting [15]) and in test [4] (setting [16]) were -0.186, 0.344 and 0.238, respectively. Further, the fluorescence slope in [6] was -0.424 (inactive). Further, the NADPH fluorescence slope in test [7] is -9.5e-05 (inactive). Further, the slope in test [8] is 0.00577 (inactive).
Regarding `COCCNc1oc(-c2ccc(C)cc2)nc1C#N`, the cell count in test [1] was found to be 405. The inhibition is 1.6% (inactive) in [1]; -23.4% (inactive) in test [3]; 18.2% (inactive) in test [5]; 4.66% (inactive) in test [9]; -24.8% (inactive) in test [10]; -85.8% (inactive) in test [11]. Further, in test [2], the inhibition of aggregation was 12.5% (inactive). The nuclei count is 88.9% in [2] and 129% in test [3]. Besides, the z-score in [4] (setting [14]) is -0.898; in test [4] (setting [15]), 0.297; in [4] (setting [16]), 1.87. Further, the results for the fluorescence slope in [6] and in [12] were -0.461 (inactive) and 0.00552 (inactive), respectively. The NADPH fluorescence slope in [7] is -5.9e-05 (inactive). In [8], the slope is 0.00692 (inactive). Further, the outcome in test [13] was inactive.
As for `C=C(C)C1Cc2c(C)nn(-c3nc(C)cc(C)n3)c2C1` (stereo not given), in [1], the cell count is 462. Further, the inhibition in test [1] was -2.7% (inactive); in [3], -50.5% (inactive); in test [5] it was 1.98% (inactive); in [9], 51.6% (active); in test [10], 11.3% (inactive); in test [11], 16.4% (inactive). In test [2], the inhibition of aggregation is 5% (inactive). The results for the nuclei count in [2] and in test [3] were 84.7% and 121%, respectively. In addition, the z-score stood at 0.411 in [4] (setting [14]), 1.2 in [4] (setting [15]) and 0.938 in test [4] (setting [16]). Moreover, the fluorescence slope in [6] was -0.396 (inactive); in test [12] it was 0.00615 (inactive). In addition, the NADPH fluorescence slope in [7] was -3.5e-05 (inactive). The slope in test [8] is 0.00521 (inactive). The outcome in [13] was inactive.
Turning to `Cc1c(NC(=O)c2coc(=O)c(Br)c2)c(=O)n(-c2ccccc2)n1C`, in test [1], the cell count was determined as 620. Further, the inhibition was 1.7% (inactive) in test [1]; 4% (inactive) in [3]; 20.3% (inactive) in test [5]; 14% (inactive) in [9]; -5.82% (inactive) in test [10]; 56.8% (active) in [11]. For the same molecule, in test [2], the inhibition of aggregation was 3.9% (inactive). The values for the nuclei count in test [2] and in test [3] were 101% and 113%, respectively. Further, the z-score is -0.496 in [4] (setting [14]), 0.153 in test [4] (setting [15]) and -1.2 in test [4] (setting [16]). Besides, the fluorescence slope in [6] was -0.46 (inactive); in test [12], 0.00586 (inactive). Moreover, the NADPH fluorescence slope in [7] is -2.1e-05 (inactive). Further, the slope in test [8] was 0.0067 (inactive). In addition, the molecule was classed as inactive in [13].
On to `CCOC(=O)c1[nH]c2ccc(OC)cc2c1NC(=O)CCN1CCC(C)CC1`, for which the cell count in [1] worked out at 568. The inhibition is -0.3% (inactive) in [1]; -54.8% (inactive) in test [3]; -8.59% (inactive) in test [5]; 29.3% (inactive) in test [9]; -0.0655% (inactive) in test [10]; 13.6% (inactive) in test [11]. For the same molecule, the inhibition of aggregation in test [2] is 6.8% (inactive). In addition, the nuclei count in [2] was determined as 110%; in [3], 115%. Besides, the results for the z-score in test [4] (setting [14]), in [4] (setting [15]) and in test [4] (setting [16]) were 0.39, -0.288 and -0.933, respectively. The fluorescence slope was -0.339 (inactive) in [6] and 0.00353 (inactive) in test [12]. Further, in [7], the NADPH fluorescence slope was -3.9e-05 (inactive). In [8], the slope is 0.00576 (inactive). Moreover, the outcome in [13] was inactive.
